# Measured values as given in PubChem BioAssay (Tox21).
# Records with an inconclusive call do not appear. Unmarked numbers belong to inactive results. The call rests on the fitted dose curve; in most records, active means well fitted cell-killing curve with a large enough effect in the repeat runs; inconclusive means weak or mixed curves, or effect the other way; inactive means flat fitted curve, though single readings scatter. Where a SMILES comes first, the peptide text is derived from it. [ ]: non-standard residue; d: D form. pGlu = O=C1CC[C@@H](C(=O)O)N1
# Assay: qHTS assay to identify small molecule agonists of the sonic hedgehog signaling (Shh) pathway - cell viability counter screen (AID 1259366); further: nearly all actives have a fitted effect of over 50% in size
# Details: NIH/3T3 Gli1-Luc viability, CellTiter-Fluor, 24 h; series mostly up to 92.4 µM; viability change, negative = cytotoxic: at the top concentration
# Excerpt: National Center for Advancing Translational Sciences [NCATS]
# NIH Chemical Genomics Center [NCGC]
# U.S. Environmental Protection Agency [EPA]
# National Institutes of Environmental Health Sciences [NIEHS]
# National Toxicology Program [NTP]
# U.S. Food and Drug Administration [FDA]
# The sonic hedgehog (Shh) pathway is essential for normal embryonic development. Dysregulation of the Shh pathway can cause severe developmental defects in organs. Therefore chemicals that interfere with the pathway are potential developmental toxicants. A cell line designated 3T3Gli1-Luc (DMB/OARSA/CFSAN/FDA, Laurel, MD), a NIH/3T3 derived clone containing stably integrated Gli1-Luc reporter is used to detect chemical interference of the Shh pathway, by changes in the expression of the firefly Luc gene under the control of the Gli1 transcriptional response element. This cell line was used to screen Tox21 libraries for identifying and prioritizing the potential developmental toxicants that interfere Shh pathway. The cytotoxicity of the compounds was tested in parallel by measuring the cell viability using CellTiter-Fluor assay system (Promega, Madison, WI) in the same wells.
# Tox21 Assay Protocol Summary:
# 3T3 Gli1-Luc cells were dispensed at 2,000 per well in 5uL of culture medium into white solid bottom 1536-well plates (Greiner Bio-One, Monroe, NC) using a Multidrop Combi (Thermo Scientific, Waltham, MA) dispenser. The assay plates were incubated at 37 C and 5% CO2 for 4hr, and then 23nL of compounds dissolved in DMSO and positive control were transferred using a Pintool station (Wako, San Diego, CA). The assay plates were incubated at 37C and 5% CO2 for 24hr. For viability read, after 23hr of compound treatment, 1uL of CellTiter-Fluor reagent (Promega Corporation, Madison, WI) was added to each well of the assay plates using Flying Reagent Dispenser (FRD, Aurora Discovery, San Diego, CA) and incubated the assay plates at 37C for 1hr. The fluorescence signal was quantified using a ViewLux plate reader (Perkin Elmer, Shelton, CT).
# On the % scale 0 is the no-effect control and ±100 the full control effect.
row,Compound,"viability change, negative = cytotoxic"
1,CCCCCCCCCCCCCCCCCCO,-4.93% [at 42.5 µM]
2,CCCC(C)C(=O)OCC (stereo not given),5.24%
3,O=C(O)Cc1csc(-c2ccc(Cl)cc2)n1,0.421% [at 42.5 µM]
4,CN1C(C)(C)CC(O)CC1(C)C,1.68%
5,Clc1cc(Cl)c(Cl)nc1Cl,3.32%
6,CNC(=O)Nc1ccc(Cl)c(Cl)c1,1.12%
7,CCCCCCCCCCOc1cc2c(=O)c(C(=O)OCC)c[nH]c2cc1OCC,2.95% [at 8.39 µM]
8,CCNS(=O)(=O)c1ccc(C)cc1,3.02%
9,CCCCc1nc(Cl)c(CO)n1Cc1ccc(-c2ccccc2-c2nn[nH]n2)cc1,-0.0053% [at 42.5 µM]
10,CCOCC(C)O (stereo not given),2.38%
11,CCCc1nn(C)c2c(=O)[nH]c(-c3cc(S(=O)(=O)N4CCN(C)CC4)ccc3OCC)nc12,-13.9% [at 42.5 µM]
12,CCCCN1C=CN(C)C1,3.43% [at 19 µM]
13,CC(CO)(CO)[N+](=O)[O-],1.06%
14,CC(C)CC(C)(N)C#N (stereo not given),-0.962%
15,Cc1cccc(C)c1NC(=O)CC12CCCN1CCC2,2.56% [at 42.5 µM]
16,COc1ccnc(CS(=O)c2nc3cc(OC(F)F)ccc3[nH]2)c1OC (stereo not given),2.02%
17,C=CCCCCCCCCC(=O)OCC,0.501%
18,CCC(C)(CCCC(C)C)OC(C)=O (stereo not given),2.38%
19,C[N+]1(CC2COC(c3ccccc3)(c3ccccc3)O2)CCCCC1 (stereo not given),9.08% [at 19 µM]
20,NC(=O)NC1N=C([O][Al])NC1=O (stereo not given),8.29% [at 42.5 µM]

row,Compound,"viability change, negative = cytotoxic"
1,CCN1C=CN(C)C1C (stereo not given),0.255%
2,C[C@@H]1C[C@H]2[C@@H]3C[C@H](F)C4=CC(=O)C(Cl)=C[C@]4(C)[C@@]3(F)[C@@H](O)C[C@]2(C)[C@@]1(O)C(=O)CO,21.4% [at 42.5 µM]
3,FB(F)F,0.448%
4,C=CC(C)(CCC=C(C)C)OC(=O)CC (stereo not given),2.54%
5,C=C(C)C(=O)OCCOCCOCCOCCOC(=O)C(=C)C,-11.7%
6,C[C@@H]1CCC[C@H](C)N1,3.18% [at 42.5 µM]
7,COc1cc(C)nc(-n2nc(C)cc2OC)n1,-0.677% [at 42.5 µM]
8,O=C(O)CNC(=O)c1ccccc1,-2.01% [at 42.5 µM]
9,C1CCC2=NCCCN2CC1,0.765%
10,CC1=CC(=O)[C@H]2C[C@@H]1C2(C)C,0.703%
11,CCOC(=O)C1=NOC(c2ccccc2)(c2ccccc2)C1,2.95%
12,CC1=NN(c2cccc(S(=O)(=O)O)c2)C(=O)C1,-8.46%
13,Nc1ccn([C@@H]2O[C@H](CO)[C@@H](O)[C@@H]2O)c(=O)n1,2.15%
14,C[C@H]1C[C@H]2[C@@H]3CCC4=CC(=O)C=C[C@]4(C)[C@H]3C(=O)C[C@]2(C)[C@@]1(O)C(=O)CO,4.85% [at 42.5 µM]
15,NC(CCC(=O)O)C(=O)O (stereo not given),-0.146%
16,CC(=O)NC(=O)c1ccccc1O,5.22% [at 42.5 µM]
17,CN1CCN(c2cc3c(nn2)Oc2ccccc2N3C)CC1,8.2% [at 19 µM]
18,CC[N+](CC)(CC(=O)Nc1c(C)cccc1C)Cc1ccccc1 (tested in a mixture with another compound),5.95% [at 42.5 µM]
19,CCNC(=O)[C@@H]1CCCN1C(=O)[C@H](CCCN=C(N)N)NC(=O)[C@H](CC(C)C)NC(=O)CNC(=O)[C@H](Cc1ccc(O)cc1)NC(=O)[C@H](CO)NC(=O)[C@H](Cc1c[nH]c2ccccc12)NC(=O)[C@H](Cc1cnc[nH]1)NC(=O)[C@@H]1CCC(=O)N1 ([pGlu]HWSYGLRP-NHEt),3.06% [at 42.5 µM]
20,CC1(C)OC[C@@H](COC(=O)CCc2ccc(OC[C@@H](O)CNCCNC(=O)N3CCOCC3)cc2)O1,-4.39% [at 42.5 µM]
